These results are taken from the supplement of paper PMC6555819.

The experiment deals with VDR:RXRa (NR concentration 270 nM, RXRa partner concentration 90 nM). The experiment is described as follows: PBM binding z-score (relative to random genomic background probes); higher = stronger binding; sequences stand for … in GC…GCGATTGACAGCGTAGAATGAAGG
How it is done: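 Protein-binding microarray (Agilent 4x180K custom design, double-stranded 60-nt probes: 5' GC cap, 34-nt variable region, 24-nt constant primer region; full probe sequence given). Purified or IVT nuclear receptor:RXRα heterodimers (3:1 NR:RXRα, mostly 270:90 nM) or homodimers were incubated for 1 h in PBS with 2% milk and no ligand, then detected with Alexa488 antibodies. Fluorescence from o1-orientation probes (~5 replicates averaged) was converted to z-scores against 500 random hg19 background probes. Variable regions are seed direct-repeat (DR0–DR5) sites, all their single-nucleotide variants and half-site ablations.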
ATATGTAGGTTAGGGGCATTCAGAAAGTAGGGAA: the PBM binding z-score was determined as 1.44.
For the sequence CATACTAGGTCAAAGGTCAAAGTCGAGCCAACCA, the PBM binding z-score came out at 6.61.
In turn, TCTGCTATGTCAACGATGGTCAGCTAATCTGCTA registered a PBM binding z-score of -0.405.
The sequence CGTCCAAGGTCAATTCTAGGTCAGTGAAAGCATT showed a PBM binding z-score of 4.61.
For TCGAGTAGGTTACGGGGCCATTCAGGGATGAAGA the value was 1.26; for AGATTGAGGTTACCAAAGATCAGGGAAACGCTTG, 1.39; for CCGAGTAGGTTACGAGGGGGCATACAGTGCGAAT, 4.67.
For CCGAGTAGGTTACGAGAGGGCATTCAGTGCGAAT the value was 4.33; for CTCGAAAGGTCGAGCTCAGGTGAGTATACCAAAC, 2.71; for ATATGTAGGTTAGGGTCATTCAGAAAGTAGGGAA, 4.7.
For ATCGAACGGTCGAGGTGAGTATAGAGAAAGGGAA, the PBM binding z-score is -0.335.
For TAGCCTAGCTCATTCAGGGGCCAGTATAGAAAGC the value was -0.541; for CCTACTGGGCCATTCAGAGGTCATCGATCATATG, 4.05; for CAAAATAGGTCAAGGTCAAAGTCGGTTTGTGCCA, 5.51.
Consider TCGAGTAGTTTACGGGGGCATTCAGGGATGAAGA, for which the PBM binding z-score turned out to be 3.09.
The sequence ATATGTAGGTCAGGGTCATTCAGAAAGTAGGGAA had a PBM binding z-score of 5.08.
For AGTCAGAGTTCATCTAGGTAACGTAAGATATGCT the value was 5.48; for ACTAGTTGGTCACCTGAGGTCACACACAATTCGG, 5.23; for CCGTGTAGGTTACGAGGGGGCATTCAGTGCGAAT, 5.7.
For AGTCATAGTTCACTAGGTAACGTAAGATTCAGCT the value was 1.12; for TCTAGGAGGACACGAAGGTCAGAGCTTTCCAGAG, 2.25.
For the sequence TCGATTAGGTTACGGGGGCATTCAGGGATGAAGA, the PBM binding z-score worked out at 4.31.
For TCGAGTAGGTTACGGGGGGATTCAGGGATGAAGA the value was 3.28.
For TAGCCTAGGTCATAGGGCCAGTATAGTACGCATC the value was 1.96.
Regarding TCGAGTAGGTTACGGGGGTATTCAGGGATGAAGA, the PBM binding z-score was determined as 2.64.
For CCTAGTGGGTCAGGAGGTCACACACCGGATATGA the value was 4.65; for ACTCGGAGGACAGAGGTCAGAGCTACGCCAGTGA, 2.99.
For CTACGTAGGTTAAGGGGGTCATTCAGTTTGAAAG the value was 7.58.
For CGAAATAGGTCAAAGGACAGTGAAAGGCGACGTA the value was 2.5.
In turn, ATCTCTAGGTAAATGTTCAGTGAATCCCGAGGAT gave a PBM binding z-score of -0.0606.
In the case of CGAACTAGGTCAACGGACAGTGAAAGGCGACGTA, the PBM binding z-score was 1.12.
For CCTAGATGGTCAGGAGGTCACACACCGGATATGA the value was 3.76.
For TCGAGGAGGTTACGGGGGCATTCAGGGATGAAGA the value was 5.08; for CCGAGTAGGTTACGAGGTGGCATTCAGTGCGAAT, 0.516; for ACTCGGAGGACAAAGGTCACAGCTACGCCAGTGA, 4.95.
For ATTTGTAGGTTATCGGGTCATTCAGTTTGCGCAT the value was 5.57.
Take CCGACTTGGGCAAAGGTTACCATACTCAGTACGA: the PBM binding z-score amounted to 0.927.
For TCTAGCAGGCCATAGGGTCACTCAAGAGGTACGG the value was 2.62; for ACTAGGTGGTCAGCTGAGGTCACACACAATTCGG, 4.54.
For ATGTGTAGGTTAGGGTCATTCAGAAAGTAGGGAA the value was 4.65.
